Data as given in PMC4552634, “A New Set of Chemical Starting Points with Plasmodium falciparum Transmission-Blocking Potential for Antimalarial Drug Discovery” (PLoS ONE, 2015).
About 3,200 (25%) of roughly 13,000 compounds showed an effect of 50% or more. The list shows a part of the results.

tested on: P. falciparum stage V gametocytes; parameters: BacTiter-Glo ATP luminescence viability of purified stage V gametocytes in 384-well plates, per cent inhibition versus DMSO; conditions: 48 h, 5 µM; inhibitor

**Q.** `COc1ccc(NC(=O)Nc2ccc(Nc3nc(C)cc(N4CCCC4)n3)cc2)cc1` [TCMDC-124958] was tested. Which “% Inhibition” value did it give?
**A.** 27.34%

**Q.** How did the “% Inhibition” value turn out when `CCNS(=O)(=O)c1ccc(Oc2ccc([N+](=O)[O-])cc2)cc1` [TCMDC-137451] was run?
**A.** -0.3916%

**Q.** `O=c1nc(C=Cc2ccc(Br)cc2)oc2ccccc12` [TCMDC-123878] was tested. Which “% Inhibition” value did it give?
**A.** 22.17%

**Q.** `COc1ccc(NC(=O)NC2CCN(CCCOc3ccnc4cc(Cl)ccc34)C2)cc1OC` (stereo not drawn) [TCMDC-136148] was tested. Which “% Inhibition” value did it give?
**A.** -28.4%

**Q.** For `CN1CCC(NCc2ccc(-c3ccc(S(=O)(=O)NCc4ccccc4)c(F)c3)cc2)CC1` [TCMDC-132235], which “% Inhibition” value is on record?
**A.** 73.08%

**Q.** With `O=c1cc(NCCCNCc2cc(Cl)cc(Cl)c2OCc2ccc(Cl)cc2)[nH]c2ccccc12` [TCMDC-139604] as the compound, how does the “% Inhibition” value read?
**A.** -52.63%

**Q.** Which “% Inhibition” value does the source give for `O=C(/C=C/c1ccc(Cl)c(Cl)c1)NCCCCCN1CCCN(C(=O)Nc2ccc(OC(F)F)cc2)CC1` [TCMDC-135756] here?
**A.** -55.78%

**Q.** With `COc1ccc(C(=O)Nc2cc(Br)c3c(c2)CNCC3)cc1C(F)(F)F` [TCMDC-139728] as the compound, how does the “% Inhibition” value read?
**A.** 19.24%

**Q.** Which “% Inhibition” value does the source give for `FC(F)(F)Oc1cccc(CNc2noc(-c3sccc3Br)n2)c1` [TCMDC-134186] here?
**A.** 1.419%

**Q.** With `CC(C)c1ccc(CN2CCCCC(NC(=O)c3cc(-c4ccccc4Cl)cs3)C2)cc1` (stereo not drawn) [TCMDC-134464] as the compound, how does the “% Inhibition” value read?
**A.** -27.61%

**Q.** `CC(=O)Nc1ccc(CN2CCC(N(C)c3cc(NC(=O)c4cccc(F)c4)ccn3)CC2)cc1` [TCMDC-134981] was tested. Which “% Inhibition” value did it give?
**A.** -20.16%

**Q.** How did the “% Inhibition” value turn out when `Cc1cccc2nc(-c3ccc(-c4ccc(CN5CCC(N)C5)cc4)s3)[nH]c12.O=C(O)C(F)(F)F` (stereo not drawn) [TCMDC-133862] was run?
**A.** 94.82%

**Q.** How did the “% Inhibition” value turn out when `CC(=O)Nc1ccc(CN(Cc2cccc(OC(C)(C)C)c2)Cc2ccc3c(c2)OCCO3)cc1` [TCMDC-136613] was run?
**A.** 87.49%

**Q.** Which “% Inhibition” value does the source give for `O=C(Nc1cccc(-c2ccc(-c3nc4ccccc4[nH]3)cc2)c1)c1csnn1` [TCMDC-136901] here?
**A.** -10.17%

**Q.** Which “% Inhibition” value does the source give for `CCC(CC)(Cc1ccccc1)NC(=O)[C@H](CC(C)C)Nc1ccc(C#N)c2ccccc12` [TCMDC-136625] here?
**A.** -7.489%

**Q.** How did the “% Inhibition” value turn out when `CC(=O)Nc1nc(C(=O)Nc2cccc(-c3cccc(-c4nc5ccc(F)cc5[nH]4)c3)c2)cs1` [TCMDC-137124] was run?
**A.** 18.32%

**Q.** For `COc1ccc(CCN(C)CCCCNC(=O)c2ccc(NC(=O)c3ccc(Cl)cc3)cc2)c(OC)c1` [TCMDC-138506], which “% Inhibition” value is on record?
**A.** 49.32%

**Q.** Which “% Inhibition” value does the source give for `COc1cc2ccccc2cc1CCNCCCCNCCc1cc2ccccc2cc1OC` [TCMDC-137944] here?
**A.** 108%

**Q.** `CCCCCCCc1c(C)[nH]c2c(OC)cccc2c1=O` [TCMDC-138016] was tested. Which “% Inhibition” value did it give?
**A.** 17.32%

**Q.** `Cn1ccnc1CCC(=O)Nc1ccc(Cl)cc1C(=O)Nc1ccc(Cl)cc1` [TCMDC-136703] was tested. Which “% Inhibition” value did it give?
**A.** 12.32%

**Q.** For `Cc1cc(CN2CCC(N3CC(c4ccccc4)(c4ccccc4)OC3=O)C2)ccc1O` (stereo not drawn) [TCMDC-136072], which “% Inhibition” value is on record?
**A.** -30.84%

**Q.** Which “% Inhibition” value does the source give for `CC1(CCCCN2CCC(Oc3ccc(F)cc3F)CC2)C(=O)Nc2ccccc21` (stereo not drawn) [TCMDC-140794] here?
**A.** -43.13%

**Q.** With `O=C(/C=C/c1cccc(Br)c1)NCCCCCN1CCC(c2c[nH]c3ccccc23)CC1` [TCMDC-139233] as the compound, how does the “% Inhibition” value read?
**A.** 3.439%

**Q.** Which “% Inhibition” value does the source give for `C[C@@H](NC(=O)c1nn(-c2ccc(Cl)cc2)c(=O)c2ccccc12)C(C)(C)C` [TCMDC-124772] here?
**A.** -4.584%

**Q.** With `O=C1NC(=O)C(c2cccc(NC(=O)c3ccncc3)c2)=C1c1ccccc1` [TCMDC-140924] as the compound, how does the “% Inhibition” value read?
**A.** 2.839%

**Q.** With `CN1CCCN(c2ccnc3cc4c(cc23)N(C(=O)c2ccc(C(F)(F)F)cc2)CC4)CC1` [TCMDC-140243] as the compound, how does the “% Inhibition” value read?
**A.** 67.52%

**Q.** Which “% Inhibition” value does the source give for `COc1ccc(-c2cccc(NC(=O)c3cccc(Cl)c3)c2)cc1CN1CCCC1` [TCMDC-132615] here?
**A.** 79.62%

**Q.** With `CCOC(=O)C1=C(C)NC(Cn2ccnc2)=C(C(=O)OCC)C1c1ccc(C(C)(C)C)cc1` (stereo not drawn) [TCMDC-138170] as the compound, how does the “% Inhibition” value read?
**A.** 12.53%

**Q.** `CC(C)c1ccc(NC(=O)c2ccc(NCCCN(C)Cc3ccccc3)c([N+](=O)[O-])c2)cc1` [TCMDC-125687] was tested. Which “% Inhibition” value did it give?
**A.** -12.67%

**Q.** How did the “% Inhibition” value turn out when `CCOC(=O)N1CCC(NC(=O)c2ccc(C(C)(C)C)cc2OC)CC1` [TCMDC-139314] was run?
**A.** 15.99%

**Q.** For `Cc1nnsc1C(=O)Nc1cccc(-c2cccc(-c3nc4c(C)cccc4[nH]3)c2)c1` [TCMDC-137086], which “% Inhibition” value is on record?
**A.** -18.91%

**Q.** How did the “% Inhibition” value turn out when `CN(C)c1cc(NC(=O)Nc2ccc(SC(F)(F)F)cc2)c2ccccc2n1` [TCMDC-123994] was run?
**A.** 86%

**Q.** Which “% Inhibition” value does the source give for `Cc1cc(NC(=O)c2coc3cc(F)c(N4CC(C)N(C)C(C)C4)cc23)ccc1-n1ccnc1` (stereo not drawn) [TCMDC-141394] here?
**A.** 18.23%

**Q.** `COc1ccc(CNCCc2cccs2)cc1-c1ccc(S(=O)(=O)NCCN2CCCC2)s1` [TCMDC-132477] was tested. Which “% Inhibition” value did it give?
**A.** 85.27%

**Q.** Which “% Inhibition” value does the source give for `Cc1[nH]c(C)c(-c2ccc(OCc3cc(C(F)(F)F)cc(C(F)(F)F)c3)nc2)c(=O)c1Br` [TCMDC-135815] here?
**A.** 65.31%

**Q.** How did the “% Inhibition” value turn out when `CN1CCN(c2ccc3nccc(CCN4CCC(NCc5ccc6c(n5)NC(=O)CO6)CC4)c3n2)CC1` [TCMDC-141580] was run?
**A.** 8.776%

**Q.** With `CCOCCCn1c(=N)c(C(=O)NC(C)c2ccccc2)cc2c(=O)n3cccc(C)c3nc21` (stereo not drawn) [TCMDC-124348] as the compound, how does the “% Inhibition” value read?
**A.** 9.74%

**Q.** For `O=C(Nc1cccc(-c2ccc(-c3nc4cc(C(F)(F)F)ccc4[nH]3)s2)c1)c1cccnc1` [TCMDC-136922], which “% Inhibition” value is on record?
**A.** 0.1958%

**Q.** Which “% Inhibition” value does the source give for `COc1cccc(CCc2cccc(CNC(C)=O)c2)c1` [TCMDC-139277] here?
**A.** -0.06569%

**Q.** `CC(Cc1ccc(NS(=O)(=O)c2ccc(CC(C)NCCc3cccc(Cl)c3)cc2)cc1)NCCc1cccc(Cl)c1` (stereo not drawn) [TCMDC-139797] was tested. Which “% Inhibition” value did it give?
**A.** 48.75%

**Q.** How did the “% Inhibition” value turn out when `CCOc1cc2ccccc2cc1CNCCCCCCNCc1cc2ccccc2cc1OCC` [TCMDC-137940] was run?
**A.** 69.35%

**Q.** With `COc1cc(Cc2cnc(N)nc2N)cc(OCCn2ccccc2=O)c1OC` [TCMDC-137347] as the compound, how does the “% Inhibition” value read?
**A.** -6.593%
